# Experiments:
# Experiment in all cases: relative growth (AUC of 72 h growth curve relative to DMSO control, dAUC) (ratio); higher = more growth (less inhibition), active = hit call of the paper
# Settings in all cases: 20 µM;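 active = growth AUC significantly below the DMSO wells by Dunnett test; inactive = the rest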
# [1] = system: Aeromonas 1 (Aeromonas sp. AE235)
# How it was run: (§1)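 Whole sediment communities and bacterial isolates from Icelandic stream sediments and Silwood Park soil were brought to carrying capacity in Luria–Bertani medium. They were then diluted 1:100 into 96-well plates with each chemical at 20 µM in 1% DMSO, and A600 was recorded every hour for 72 h. The area under each growth curve, integrated by spline, was averaged across three biological replicates. This figure, divided by the mean of the DMSO controls, gives relative growth (dAUC).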
# [2] = system: Aeromonas 2 (Aeromonas sobria)
# How it was run: as §1
# [3] = system: Aeromonas 3 (Aeromonas popoffii)
# How it was run: as §1
# [4] = system: Argrobacterium 1 (Agrobacterium sp.)
# How it was run: as §1
# [5] = system: Arthrobacter 1 (Arthrobacter humicola)
# How it was run: as §1
# [6] = system: Arthrobacter 2 (Arthrobacter humicola)
# How it was run: as §1
# [7] = system: Arthrobacter 3 (Arthrobacter sp.)
# How it was run: as §1
# [8] = system: Community 4
# How it was run: as §1
# [9] = system: Community 6
# How it was run: as §1
# [10] = system: Community 7
# How it was run: as §1
# [11] = system: Community 8
# How it was run: as §1
# [12] = system: Community 9
# How it was run: as §1
# [13] = system: Flavobacterium 1 (Flavobacterium glaciei)
# How it was run: as §1
# [14] = system: Flavobacterium 2 (Flavobacterium succinicans)
# How it was run: as §1
# [15] = system: Hymenobacter 1 (Hymenobacter glaciei)
# How it was run: as §1
# [16] = system: Microbacterium 1 (Microbacterium arborescens)
# How it was run: as §1
# [17] = system: Neobacillus 1 (Neobacillus soli)
# How it was run: as §1
# [18] = system: Oryzobacter 1 (Oryzobacter terrae)
# How it was run: as §1
# [19] = system: Paenibacillus 1 (Paenibacillus castaneae)
# How it was run: as §1
SMILES,relative growth [1],relative growth [2],relative growth [3],relative growth [4],relative growth [5],relative growth [6],relative growth [7],relative growth [8],relative growth [9],relative growth [10],relative growth [11],relative growth [12],relative growth [13],relative growth [14],relative growth [15],relative growth [16],relative growth [17],relative growth [18],relative growth [19]
COCC(=O)N(c1c(C)cccc1C)[C@H](C)C(=O)OC,0.971 (inactive),1.01 (inactive),1.02 (inactive),1 (inactive),0.981 (inactive),1.03 (inactive),1.04 (inactive),1.21 (inactive),1.08 (inactive),0.993 (inactive),1.06 (inactive),1.1 (inactive),1.05 (inactive),1.02 (inactive),1.08 (inactive),1.03 (inactive),1.01 (inactive),0.955 (inactive),1.05 (inactive)
COc1ncc(F)c2nc(S(=O)(=O)Nc3c(F)cccc3F)nn12,1.06 (inactive),1.02 (inactive),1.07 (inactive),0.953 (inactive),1.03 (inactive),1.11 (inactive),1.03 (inactive),1.05 (inactive),1.05 (inactive),0.948 (inactive),1.04 (inactive),1.11 (inactive),1.03 (inactive),1.06 (inactive),1.06 (inactive),1.03 (inactive),1.04 (inactive),1 (inactive),1.06 (inactive)
CO/C=C(/C(=O)OC)c1ccccc1Oc1cc(Oc2ccccc2C#N)ncn1,0.938 (inactive),0.929 (inactive),0.947 (inactive),1.02 (inactive),0.985 (inactive),1 (inactive),1.08 (inactive),1.1 (inactive),0.903 (inactive),0.834 (inactive),1.03 (inactive),1.04 (inactive),1.09 (inactive),0.99 (inactive),1.03 (inactive),0.975 (inactive),1.01 (inactive),1.13 (inactive),1.01 (inactive)
CCOCN(C(=O)CCl)c1c(C)cccc1CC,0.953 (inactive),0.938 (inactive),0.964 (inactive),1.02 (inactive),0.999 (inactive),0.858 (inactive),1.02 (inactive),0.952 (inactive),0.921 (inactive),0.976 (inactive),1.02 (inactive),1.06 (inactive),1.05 (inactive),0.946 (inactive),0.969 (inactive),1.06 (inactive),0.667 (active),1.04 (inactive),0.928 (inactive)
N#Cc1c(Cl)c(Cl)c(Cl)c(C#N)c1Cl,1.04 (inactive),0.898 (inactive),1.01 (inactive),0.958 (inactive),0.567 (active),0.136 (active),0.599 (active),1.08 (inactive),0.965 (inactive),0.891 (inactive),1.02 (inactive),0.784 (inactive),0.681 (active),0.543 (active),0.352 (active),1.06 (inactive),0.966 (inactive),0.632 (active),0.0717 (active)
Nc1c([N+](=O)[O-])ccc(Oc2ccccc2)c1Cl,0.959 (inactive),0.953 (inactive),0.961 (inactive),0.972 (inactive),0.894 (inactive),0.826 (inactive),0.957 (inactive),0.851 (inactive),0.856 (inactive),0.955 (inactive),1.03 (inactive),0.907 (inactive),0.864 (inactive),0.917 (inactive),1.09 (inactive),1.03 (inactive),0.913 (inactive),1.05 (inactive),0.843 (inactive)
CCCCN(CCCC)SN(C)C(=O)Oc1cccc2c1OC(C)(C)C2,1.06 (inactive),1.03 (inactive),1.05 (inactive),1.07 (inactive),1.23 (inactive),0.838 (inactive),0.966 (inactive),0.917 (inactive),0.92 (inactive),1.13 (inactive),1.01 (inactive),0.884 (inactive),0.925 (inactive),0.985 (inactive),1.13 (inactive),1.01 (inactive),0.952 (inactive),1.2 (inactive),1.12 (inactive)
Cc1cc(C)nc(Nc2ccccc2)n1,0.974 (inactive),0.977 (inactive),1.07 (inactive),0.874 (inactive),0.948 (inactive),0.929 (inactive),1.03 (inactive),0.984 (inactive),1.04 (inactive),1.09 (inactive),1.03 (inactive),1.03 (inactive),1.01 (inactive),0.983 (inactive),1.1 (inactive),1.03 (inactive),0.999 (inactive),0.978 (inactive),0.762 (inactive)
COC(=O)N(OC)c1ccccc1COc1ccn(-c2ccc(Cl)cc2)n1,1.04 (inactive),0.927 (inactive),0.979 (inactive),1.04 (inactive),1.16 (inactive),1.02 (inactive),0.903 (inactive),0.941 (inactive),1.03 (inactive),1.11 (inactive),1.04 (inactive),1.09 (inactive),0.969 (inactive),0.979 (inactive),1.08 (inactive),0.98 (inactive),1.03 (inactive),1.17 (inactive),0.944 (inactive)
CO/N=C(/C(=O)OC)c1ccccc1CO/N=C(\C)c1cccc(C(F)(F)F)c1,0.966 (inactive),0.929 (inactive),0.961 (inactive),1.07 (inactive),0.928 (inactive),0.876 (inactive),0.97 (inactive),0.822 (inactive),0.809 (inactive),1.05 (inactive),0.968 (inactive),0.784 (inactive),0.975 (inactive),0.943 (inactive),1.05 (inactive),0.99 (inactive),1 (inactive),1.26,0.9 (inactive)
CCOC(=O)OC1=C(c2cc(C)ccc2C)C(=O)N[C@]12CC[C@@H](OC)CC2,0.965 (inactive),0.981 (inactive),1.01 (inactive),1.03 (inactive),1.17 (inactive),1.03 (inactive),0.986 (inactive),1.14 (inactive),1.02 (inactive),1.03 (inactive),0.995 (inactive),1.03 (inactive),1.08 (inactive),1.05 (inactive),0.987 (inactive),1.01 (inactive),1.09 (inactive),1.05 (inactive),1.01 (inactive)
CN/C(=N/CC1CCOC1)N[N+](=O)[O-] (stereo not drawn),1 (inactive),1.02 (inactive),1.05 (inactive),1.02 (inactive),1.01 (inactive),1.03 (inactive),0.998 (inactive),1.09 (inactive),1 (inactive),1.01 (inactive),1.03 (inactive),1.04 (inactive),1.04 (inactive),1.02 (inactive),1.06 (inactive),1.02 (inactive),0.994 (inactive),0.957 (inactive),1.01 (inactive)
N#Cc1cc(Br)c(O)c(Br)c1,0.985 (inactive),0.899 (inactive),1.01 (inactive),1.03 (inactive),0.984 (inactive),0.827 (inactive),1.02 (inactive),1.08 (inactive),1.05 (inactive),1.07 (inactive),1.05 (inactive),1.08 (inactive),1.02 (inactive),0.951 (inactive),0.861 (inactive),1.05 (inactive),0.842 (inactive),0.742 (active),1.16 (inactive)
CC1(C)CON(Cc2ccccc2Cl)C1=O,0.978 (inactive),0.966 (inactive),1.01 (inactive),1 (inactive),0.963 (inactive),0.879 (inactive),1.08 (inactive),0.973 (inactive),0.946 (inactive),1.08 (inactive),1.04 (inactive),1.02 (inactive),1.02 (inactive),0.941 (inactive),0.974 (inactive),1 (inactive),0.965 (inactive),1.13 (inactive),0.973 (inactive)
CC(C)NC(=O)N1CC(=O)N(c2cc(Cl)cc(Cl)c2)C1=O,0.998 (inactive),0.934 (inactive),1.01 (inactive),0.984 (inactive),1.06 (inactive),0.957 (inactive),0.841 (inactive),0.925 (inactive),0.969 (inactive),1.07 (inactive),0.959 (inactive),0.94 (inactive),0.854 (inactive),0.973 (inactive),0.959 (inactive),0.984 (inactive),0.961 (inactive),1.02 (inactive),0.996 (inactive)
Cc1nc(N(C)C)nc(OC(=O)N(C)C)c1C,0.991 (inactive),0.948 (inactive),0.968 (inactive),0.962 (inactive),0.924 (inactive),0.847 (inactive),0.932 (inactive),0.871 (inactive),0.942 (inactive),1.12 (inactive),0.951 (inactive),0.938 (inactive),0.924 (inactive),0.965 (inactive),0.864 (inactive),0.988 (inactive),0.928 (inactive),0.936 (inactive),0.942 (inactive)
Fc1ccc([C@]2(Cn3cncn3)O[C@H]2c2ccccc2Cl)cc1 (racemic),0.946 (inactive),0.979 (inactive),0.974 (inactive),0.985 (inactive),0.883 (inactive),0.947 (inactive),0.856 (inactive),0.965 (inactive),1.05 (inactive),1.15 (inactive),1.04 (inactive),0.984 (inactive),0.944 (inactive),0.938 (inactive),0.943 (inactive),1.01 (inactive),0.963 (inactive),1.13 (inactive),0.92 (inactive)

# — the supplement of paper PMC12067926
